Compound activity (PubChem BioAssay)
TDP1 cell CPT – growth inhibition of DT40 Tdp1-/-;hTDP1 cells with camptothecin (screen for TDP1 inhibitors); chicken DT40 Tdp1-/-;hTDP1 cells + 20 nM CPT, ATP luminescence, 48 h; Potency, µM (top dose mostly 46.2 µM), for the others: top-dose activity change, negative = growth inhibition, most hits filed as inhibitors; actives 12% (n = 420,000); further: potency means the concentration at half of the fitted maximal effect; nearly all actives have a fitted effect of over 55% in size
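Chicken DT40 Tdp1-/- cells complemented with human TDP1, 400 cells/well, exposed to compounds plus 20 nM camptothecin for at least 48 h at 37 C; viability read as ATP content by CellTiter-Glo luminescence.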
DT40 TDP1 no CPT – qHTS for Inhibitors of human tyrosyl-DNA phosphodiesterase 1 (TDP1): qHTS in cells in absence of CPT; DT40 Tdp1-/- hTDP1 cells, no CPT, ATP luminescence, 48 h; Potency, µM (doses to about 46.2 µM), for inactives: top-dose activity change, negative = growth inhibition, hits mostly inhibitors; actives 15% (n = 420,000); further: potency means the concentration at half of the fitted maximal effect; nearly all actives have a fitted effect of over 55% in size
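Growth of hTDP1-complemented DT40 Tdp1-knockout cells is measured by ATP luminescence after at least 48 hr compound exposure at 37 °C, with DMSO substituting for the 20 nM CPT used in the parallel screen.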
HT1080-NT tox – kills 2HG-producing HT-1080-NT fibrosarcoma cells; HT-1080-NT fibrosarcoma viability, CellTiter-Glo ATP luminescence, 48 h; Potency, µM (highest dose often 46.1 µM), for inactives: at the highest dose activity, negative = less viability, most hits filed as cytotoxic; actives 1.6% (n = 360,000); AID 686970;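 further: NT is the 2HG producing partner of a matched IDH1 knockdown line; potency means the concentration at half of the fitted maximal effect; 0% = DMSO-treated cells and -100% = media-only wells without cells; nearly all actives have a fitted effect of over 55% in size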
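Viability of the 2HG-overproducing fibrosarcoma line after 48 hours of compound exposure at 37 degrees C was determined by luminescence with CellTiter-Glo, and concentration-effect curves were then fitted and categorized.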
HT1080 IDH1KD tx – HT-1080 IDH1 knockdown cell toxicity (counter line) | HT-1080 IDH1 knockdown viability, ATP luminescence, 48 h | Potency, µM (top dose mostly 46.1 µM), for the others: top-dose activity, negative = toxicity, hits mostly cytotoxic | actives 2% (n = 360,000);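 further: potency means the concentration at half of the fitted maximal effect; 0% = DMSO wells and -100% = cell-free medium wells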
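Viability of IDH1-knockdown HT-1080 fibrosarcoma cells was assessed by CellTiter-Glo after 48 h at 37 °C with titrated compound; concentration-effect curves were classified by fit quality and response size.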
IL1B secr inh – inhibitors of inflammasome signaling (IL-1 beta secretion); AID 743279; THP-1 LPS/ATP IL-1B secretion, AlphaLISA, 16 h; hits give low values; actives 4.7% (n = 360,000); activity change, % at 57.5 µM; in the data active means activity change below about -50%; inconclusive means mostly about -30% to -49%
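THP-1 cells pretreated 1 hr with compounds (up to 57.5 uM final), then stimulated with LPS (250 ng/mL final) plus ATP (1.25 mM final); secreted IL-1B measured by AlphaLISA after 16 hr, decreased signal indicating inhibition.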
The depositor's hits bear a star; ? = inconclusive; . = not tested or not shown; [ ] = another dose, or the depositor's remark. Most compounds without a hit are left out; they make up all but 19% or so of the library. Unless noted, the call rests on the fitted dose curve; in most records, active means well fitted curve in the direction sought with a large enough effect; inconclusive means small, poorly fitted or top-dose-only effect, or another doubt; inactive means no such curve, though single readings can be large; an effect the other way counts as inactive or inconclusive. Unless noted, on the % scale 0 is the no-effect control and ±100 the full control effect.

SMILES	TDP1 cell CPT	DT40 TDP1 no CPT	HT1080-NT tox	HT1080 IDH1KD tx	IL1B secr inh
COc1ccccc1NC(=O)N1CCN(c2ccc(F)cc2)CC1	-14%	-28%	16%	2%	?
CCOc1cc2c(C#N)c(N3CCCCC3)nc(N)c2c(N)n1	?	?	-25%	-19%	0
CCCCn1nnnc1C1(C)CCC(=O)N1C1CC1 (configuration not stated)	-9%	-1%	13%	6%	19
NC(=O)c1nc(-c2ccco2)nc2c1[nH]c(=O)n2-c1ccc(Cl)c(Cl)c1	-15%	-27%	17%	12%	0
O=C(N/N=C/c1cn(Cc2ccccc2)c2ccccc12)c1cc(O)cc(O)c1	-14%	2%	-19%	?	?
CC(NCC(=O)Nc1ccccc1C(=O)NC1CC1)c1ccc(Cl)cc1 (configuration not stated)	?	12µM*	-1%	-12%	?
CCCn1ccc2c(OCC(=O)Nc3ccc(C(F)(F)F)cc3)cccc2c1=O	-12%	?	.	.	.
COc1ccc2oc(C(=O)c3ccccc3)c(NC(=O)CN3CCN(C)CC3)c2c1	-6%	-6%	6%	14%	-18
COc1ccc(C(=O)COC(=O)c2cccc(NC(=O)c3ccc(OC)c(OC)c3)c2)cc1	18µM*	10µM*	.	.	.
O=[N+]([O-])c1nccn1CCCCCCCCCCCN1CCOCC1	?	?	-6%	-19%	-1
O=C(Nc1ccc(OC(F)(F)F)cc1)c1ccc(S(=O)(=O)N2CCOCC2)o1	?	16µM*	-11%	-6%	-51*
Cc1ccc(CC(=O)N2CCN(c3ccc([N+](=O)[O-])cc3)CC2)cc1	?	7.3µM*	-24%	?	.
COc1ccccc1NC(=O)c1c(N=Cc2cccc([N+](=O)[O-])c2)cnn1C	4%	-27%	21%	24%	.
Clc1ccc(CN(Cc2ccccc2)C(c2cccs2)c2nnnn2C2CCCC2)cc1 (configuration not stated)	15µM*	15µM*	-16%	-17%	-14
C=CCN1C(=O)/C(=C2\SC(N3CCOCC3)=NC2=O)c2cc(Br)ccc21	23µM*	?	15%	8%	16
CC(C)(C)c1cc(CN2CCN(CCO)CC2)cc(C(C)(C)C)c1O	13µM*	21µM*	1%	?	-1
O=C(Cn1nc(-c2ccccc2)oc1=O)OCC(=O)c1ccc(F)c(F)c1	-5%	-3%	6%	16%	14
COc1cc(OC)c2c(-c3ccccc3)cc(=O)oc2c1C(CC(=O)N1CCOCC1)c1ccc2c(c1)OCO2 (configuration not stated)	?	?	-4%	-3%	-3
Cc1cc(Br)c(S(=O)(=O)NCc2ccncc2)cc1C	5.8µM*	7.3µM*	?	?	-1
O=C(N/N=C/c1ccc([N+](=O)[O-])o1)c1sc2ccccc2c1Cl	23µM*	26µM*	-24%	?	-78*
COc1ccc(COC(=O)CNC(=O)C2CCCCC2)cc1F	14%	-8%	14%	13%	3
O=C(N/N=C/c1ccc2c(c1)OCO2)c1sc2cc(Cl)ccc2c1Cl	5.8µM*	5.2µM*	-7%	-3%	21
O=C(NC12CC3CC(CC(C3)C1)C2)c1ccc(Br)o1	-8%	?	-11%	-24%	15
O=C(Cn1c(SCc2ccc(F)cc2)nc2cccnc21)Nc1ccccc1F	?	26µM*	.	.	.
COC(=O)CCSCC(=O)Nc1ccc(C)c(S(=O)(=O)N2CCCCC2)c1	-15%	-6%	-7%	-1%	52
SMILES	TDP1 cell CPT	DT40 TDP1 no CPT	HT1080-NT tox	HT1080 IDH1KD tx	IL1B secr inh
O=C(Nc1nccs1)c1ccc(N2CCOCC2)c([N+](=O)[O-])c1	?	21µM*	16%	13%	-27
O=C(c1ccco1)N1CCN(C(=O)c2ccc(CS(=O)c3ccc(Cl)cc3)o2)CC1 (configuration not stated)	4%	23%	24%	12%	13
Cc1ccc(S(=O)(=O)NCC2CCCO2)cc1 (configuration not stated)	-1%	3%	3%	19%	11
Cc1ccc(NC(=O)c2cc(C)n(-c3cccc(C)c3)c2C)cc1	?	21µM*	-17%	-30%	-66*
Cc1ccc2cc(CN(Cc3cccs3)Cc3nnnn3CC3CCCO3)c(=O)[nH]c2c1 (configuration not stated)	?	?	-22%	-30%	?
CCOC1=C/C(=C/c2c(N)n3nc(S(=O)(=O)CC)sc3nc2=O)C=CC1=O	-4%	-2%	10%	1%	18
O=C(Nc1nccs1)c1ccc(S(=O)(=O)N2CCCCC2)cc1	2%	-13%	-1%	0%	22
Cc1cccc(C(=O)N/N=C2/SCC(=O)N2Cc2ccccc2)c1	-8%	-16%	0%	10%	12
O=C(Cc1ccccc1)N/N=C/c1ccc(S(=O)(=O)O)o1	-2%	-6%	4%	0%	3
CC(=O)N1N=C(c2cccc(NS(C)(=O)=O)c2)CC1c1cccs1 (configuration not stated)	-6%	-2%	4%	4%	52
C=CC[C@H](CC(=O)NCCO)C(=O)N[C@H](COC(=O)[C@H](CC=C)CC(=O)OC(C)(C)C)c1ccccc1	-11%	-12%	11%	10%	15
COc1ccc(OC(=O)c2cccc([N+](=O)[O-])c2)c(C(=O)/C=C/c2cccs2)c1	?	?	?	?	-53*
Cc1ccc(CNC(=O)c2ccc(Cl)cc2[N+](=O)[O-])cc1	-11%	-2%	11%	3%	-2
Cc1ccc(C)c(Nc2cc(C(=O)NC3CCCC3)c3ccccc3n2)c1	-18%	?	.	.	.
CCCNC(=O)c1c(N)n(-c2ccc3c(c2)OCO3)c2nc3ccccc3nc12	8.2µM*	15µM*	4%	2%	-22
COc1ccc(Cl)cc1NC(=O)Cn1c(=O)n(Cc2ccc(F)cc2)c(=O)c2cccnc21	?	9.2µM*	.	.	.
O=C(COC(=O)/C=C/c1ccc2c(c1)OCO2)NCc1ccc(F)cc1	23µM*	21µM*	?	?	24
O=C(Nc1cnn(Cc2ccc(Cl)cc2Cl)c1)c1noc2c1CCc1ccccc1-2	16µM*	?	.	.	.
CCOC(=O)N1CCN(Cc2nc3cc(NC(=O)c4cccs4)ccc3n2CC)CC1	23µM*	26µM*	?	?	?
CCOC(=O)c1nc(N)c(C(=O)OCC)[nH]1	?	29µM*	22%	15%	2
CC1CCN(S(=O)(=O)c2ccc3c(c2)N(CC(=O)NC(C)C)C(=O)CS3)CC1	0%	-12%	.	.	.
